Results on 19 compounds are retold here after PubChem BioAssay (EPA / NIEHS).

Each structure is given as a SMILES string. Where “and” joins values, the source holds several entries; their conditions need not be identical. Equal entries are not always repeated. Results filed as inconclusive are left out. Calls of active or inactive are those of the source. Rule for the calls: active = hit-call score of the fitted dose curve at least 0.9, where 1 is the maximum; inconclusive = response in the unintended direction; inactive = score below 0.9.

Experiment [1] is described as follows: ACEA_AR_antagonist_AUC_viability: ACEA Biosciences xCELLigence Real-Time Cell Analysis on Androgen Receptor Antagonism for Viability (AID 2283776).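 Note: 22Rv1 human prostate cancer cells growing on impedance electrode plates; hits lower the growth signal relative to DMSO meaning cytotoxicity.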 The method, boiled down:
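22Rv1 prostate cells, continuous dosing up to 100 uM final (0.5% DMSO max), duplicate plates. Growth measured by impedance; AUC at 80 h, loss of signal vs DMSO.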

Experiment [2] in a line: STM_H9_NormalizedViability: Cytotoxicity Assessment at 120 hours in the Stemina devTOX quickPredict H9 human embryonic stem cell (hESC)-based Assay (AID 2283784). In outline:
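Viability of the cell layer was taken from live-cell protease cleavage of a fluorogenic substrate after compound exposure of undifferentiated H9 stem cells, with replenishment each 24h. Fluorescence was normalized to vehicle (0.1% DMSO).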

In experiment [3] the target is AR (gene 367) (UniProt P10275). The experiment in a line: ACEA_AR_antagonist_80hr: ACEA Biosciences xCELLigence Real-Time Cell Analysis on Androgen Receptor Antagonism for Proliferation (AID 2283787).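 Note: 22Rv1 human prostate cancer cells with growth followed by electrical impedance; hits lower the impedance growth signal relative to DMSO.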 In outline:
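Using 22Rv1 cells held in assay medium, we dosed compounds (100 uM maximum final, 1:4 serial, eight points, 0.5% DMSO at top) and recorded cell-electrode impedance; the 80 hr timepoint was analyzed against DMSO.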

The nature of experiment [4]: ATG_M_06_XSP2: Attagene TRANS-FACTORIAL Multi-Species (XSP2) HepG2 Assay for M06 Transcription Factor (Internal Marker) (AID 2283811).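 Note: internal background marker reporter mRNA measured by RT-PCR and capillary electrophoresis; hits are increases in signal above the DMSO baseline.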 The method, boiled down:
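Cells of the human liver line HepG2 carried transfected reporter transcription units and were treated for 24 h. Induced reporter transcripts were detected by fluorescence after RT-PCR and capillary electrophoresis, with activity fitted in the gain direction against DMSO.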

For experiment [5], the system named is turtle Estrogen Receptor (ERa), gene 101933533. The experiment in a line: ATG_trERa_XSP2: Attagene TRANS-FACTORIAL Multi-Species (XSP2) HepG2 Assay for turtle Estrogen Receptor (ERa) (AID 2283812).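 Note: actives raise reporter signal above DMSO so AC50 reflects agonist activity.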 The method, boiled down:
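Readout is reporter mRNA quantified by RT-PCR with capillary electrophoresis after 24 h compound exposure, increase relative to DMSO. Uses transiently transfected human HepG2 liver cells carrying a chimeric turtle ERa-Gal4 receptor driving GAL4-UAS reporters.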

The target of experiment [6] is GAL4 Transcription Factor (Internal Marker), GAL4 (gene 855828) (UniProt P04386). The experiment in a line: ATG_GAL4_XSP2: Attagene TRANS-FACTORIAL Multi-Species (XSP2) HepG2 Assay for GAL4 Transcription Factor (Internal Marker) (AID 2283814).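 Note: GAL4 reporter mRNA background control in MRTU transfected cells not a receptor target.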 The method, boiled down:
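Background-control readout: gain-of-signal fitted against DMSO. After 24 h exposure of transfected HepG2 (MRTU, GAL4-UAS reporters; 3 nM 6-alpha-fluorotestosterone, 1.5 nM norgestrel present), transcripts quantified by RT-PCR and capillary electrophoresis fluorescence.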

The target in experiment [7] is AR (gene 367) (UniProt P10275). The experiment in a line: ACEA_AR_agonist_80hr: ACEA Biosciences xCELLigence Real-Time Cell Analysis on Androgen Receptor Agonism for Proliferation (AID 2283783).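 Note: hits increase impedance growth signal above DMSO baseline.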 In outline: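 Real-time cell-growth kinetics were recorded by electrode impedance in 22Rv1 cells exposed to test chemicals up to 100 uM final; the 80 h timepoint served as the readout, fitted upward relative to DMSO controls, in biological duplicate.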
AR (gene 367), sequence (P10275 whole entry, looked up): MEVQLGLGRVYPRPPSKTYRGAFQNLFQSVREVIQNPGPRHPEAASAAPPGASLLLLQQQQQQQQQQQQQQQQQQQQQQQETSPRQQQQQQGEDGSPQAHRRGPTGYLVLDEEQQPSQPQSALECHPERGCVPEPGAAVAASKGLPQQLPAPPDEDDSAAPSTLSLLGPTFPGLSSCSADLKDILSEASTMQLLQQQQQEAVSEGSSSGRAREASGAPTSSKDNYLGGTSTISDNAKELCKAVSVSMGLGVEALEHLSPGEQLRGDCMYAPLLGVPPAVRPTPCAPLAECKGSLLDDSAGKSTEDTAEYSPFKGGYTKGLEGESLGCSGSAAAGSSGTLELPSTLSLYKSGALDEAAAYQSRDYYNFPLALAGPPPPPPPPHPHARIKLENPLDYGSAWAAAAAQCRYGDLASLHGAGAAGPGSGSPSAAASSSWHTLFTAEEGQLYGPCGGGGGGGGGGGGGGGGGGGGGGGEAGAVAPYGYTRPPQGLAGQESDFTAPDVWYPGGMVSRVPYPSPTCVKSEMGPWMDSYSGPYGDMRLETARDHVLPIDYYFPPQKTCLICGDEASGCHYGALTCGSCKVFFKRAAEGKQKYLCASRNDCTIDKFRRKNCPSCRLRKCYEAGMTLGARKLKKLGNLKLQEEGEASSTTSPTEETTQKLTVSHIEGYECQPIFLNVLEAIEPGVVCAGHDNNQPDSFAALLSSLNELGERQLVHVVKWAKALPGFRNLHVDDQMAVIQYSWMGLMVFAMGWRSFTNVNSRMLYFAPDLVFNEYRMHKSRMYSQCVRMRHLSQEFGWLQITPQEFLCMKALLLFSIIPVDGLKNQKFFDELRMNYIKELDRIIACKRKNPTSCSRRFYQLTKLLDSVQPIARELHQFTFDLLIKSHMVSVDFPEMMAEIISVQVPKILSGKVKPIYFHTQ

The nature of experiment [8]: ACEA_ER_AUC_viability: ACEA Biosciences xCELLigence Real-Time Cell Analysis on Estrogen Receptor Agonism for Viability (AID 2283782).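 Note: hit means loss of impedance signal meaning reduced cell growth or viability.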 In outline: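 Continuous-exposure impedance cell analysis uses T-47D cells in charcoal-stripped serum, eight 1:4 dilutions topping at 100 uM final, biological duplicate. Area under the growth curve at 80 h is fitted against DMSO baseline.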

GAL4 Transcription Factor (Internal Marker), GAL4 (gene 855828), sequence (P04386 whole entry, looked up, the tested form may be a part): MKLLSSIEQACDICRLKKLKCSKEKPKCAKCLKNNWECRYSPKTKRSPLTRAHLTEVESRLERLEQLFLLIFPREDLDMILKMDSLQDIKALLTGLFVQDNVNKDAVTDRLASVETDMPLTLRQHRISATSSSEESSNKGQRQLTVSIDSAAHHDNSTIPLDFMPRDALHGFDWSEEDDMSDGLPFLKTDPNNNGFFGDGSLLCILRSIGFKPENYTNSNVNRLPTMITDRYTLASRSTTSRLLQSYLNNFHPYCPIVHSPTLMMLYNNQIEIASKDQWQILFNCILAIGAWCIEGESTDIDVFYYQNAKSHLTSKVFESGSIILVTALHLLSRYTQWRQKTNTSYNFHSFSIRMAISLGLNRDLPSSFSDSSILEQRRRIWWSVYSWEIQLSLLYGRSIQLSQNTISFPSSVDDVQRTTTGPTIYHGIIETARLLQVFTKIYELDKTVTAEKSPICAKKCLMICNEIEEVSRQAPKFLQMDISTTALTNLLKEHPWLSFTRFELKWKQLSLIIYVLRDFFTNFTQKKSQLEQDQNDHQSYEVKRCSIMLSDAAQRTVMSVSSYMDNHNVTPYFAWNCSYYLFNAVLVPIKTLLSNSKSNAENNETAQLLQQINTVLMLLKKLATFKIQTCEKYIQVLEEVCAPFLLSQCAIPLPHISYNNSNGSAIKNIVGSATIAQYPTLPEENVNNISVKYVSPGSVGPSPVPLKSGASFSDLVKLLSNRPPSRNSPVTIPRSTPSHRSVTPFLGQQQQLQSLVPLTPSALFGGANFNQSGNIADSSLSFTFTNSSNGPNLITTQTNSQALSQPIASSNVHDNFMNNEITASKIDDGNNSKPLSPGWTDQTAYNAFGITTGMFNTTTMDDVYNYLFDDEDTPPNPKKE

Take `OC[C@@H](O)[C@@H](O)[C@H](O)[C@H](O)CO`: the result in experiment [1] and in experiment [2] was inactive.
Turning to `CC(CO)OC(C)CO` (configuration not stated) (tested in a mixture with another compound), the result in experiment [2] was inactive.
As for `Cc1ccc(N(C)C)cc1`, the call (in experiment [1]; in the experiment with AR (gene 367) [3]) was inactive.
For orientation: AC50 means the midpoint of the concentration-response curve, whichever way the signal moves. `COCCOC[C@H](CC1(C(=O)NC2CCC(C(=O)O)CC2)CCCC1)C(=O)Oc1ccc2c(c1)CCC2` (some centres not stated): the AC50 was 16.5 µM (active) in experiment [1] and 18.2 µM (active) in the experiment with AR (gene 367) [3].
As for `Cc1c(C(=O)O)c(O)cc2c1C(=O)c1c(O)c([C@@H]3O[C@H](CO)[C@@H](O)[C@H](O)[C@H]3O)c(O)c(O)c1C2=O`, the call in experiment [1] and in experiment [2] was inactive.
In the case of `C=CCOC(=O)c1ccccc1C(=O)OCC=C`, the compound was called inactive in experiment [1], in experiment [2], in experiment [4] and in experiment [6]. In addition, the half-maximal activity concentration (AC50) in experiment [5] was 74.3 µM (active) and 100 µM (active).
Take `CC(=O)C(C)=CC1C(C)=CCCC1(C)C` (configuration not stated): the half-maximal activity concentration (AC50) in experiment [1] was 9.92 µM (active); in experiment [5] it was 29.9 µM (active) and 25.5 µM (active). Besides, the result in experiment [4] and in experiment [6] was inactive.
`O=c1[nH]cc(F)c(=O)[nH]1`: the AC50 in experiment [1] is 1.76 µM (active); in experiment [2], 3.17 µM (active).
Consider `COc1cc(C=O)ccc1O`, for which, in the experiment with AR (gene 367) [7], the outcome was inactive.
For `Cc1cccc(Nc2cc(Cl)nc(SCC(=O)O)n2)c1C`, the call (in experiment [1]; in experiment [2]; with AR (gene 367) [3]) was inactive.
Regarding `COC(=O)c1ccc(O)cc1`, the AC50 in experiment [1] is 12.7 µM (active). In addition, the outcome in experiment [2] was inactive.
Consider `CCCCCC(=O)O`, for which the compound was classed as inactive (in experiment [1]; in the experiment with AR (gene 367) [3]).
In the case of `CCCc1cc(=O)[nH]c(=S)[nH]1`, the compound was classed as inactive in experiment [1] and in experiment [2].
`Cc1cc(NC(=O)C(=O)O)cc(C)c1Oc1ccc(O)c2c1CCC2`: the call (in experiment [1]; with AR (gene 367) [7]; in experiment [2]; with AR (gene 367) [3]) was inactive.
Take `Cc1ccc(Cl)cc1`: in experiment [8], the outcome was inactive.
For the compound `Cc1ccc(C)c(C)c1`, the call (in experiment [1]; with AR (gene 367) [3]) was inactive.
For `Oc1ccc2ccccc2c1N=Nc1ccccc1`, the outcome in experiment [1] was inactive. Further, in experiment [2], the half-maximal activity concentration (AC50) was 0.992 µM (active).
Turning to `CN1CCN(Cc2cc(-c3ccc4[nH]c(=O)oc4c3)co2)[C@@H](c2ccc(F)cc2)C1`, the half-maximal activity concentration (AC50) in experiment [8] is 50.8 µM (active). Further, the result in experiment [2] was inactive.
For `O=c1c(O)c(-c2ccc(O)c(O)c2)oc2cc(O)cc(O)c12`, in experiment [2], the outcome was inactive.
